# Results from PubChem BioAssay (NCI).
# Several values for one entry are separate records, joined by “and”; a condition that tells them apart may be missing. Identical values can stand only once. About 83,000 compounds went through this panel and 20% of them were active in at least one assay; those are over-represented in the sample as a whole.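 Plates (96-well) were seeded with cells, treated with compound at one concentration, and incubated for 48 hours before percent growth was determined.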 Activity calls are given as the source filed them. How the source made its calls: active means growth percent below 10; inactive means the rest.
# Columns and labels:
# Test in all cases: NCI-60 one-dose screen, 48 h (100 = growth as untreated, 0 = no growth, -100 = all killed)
# Details in all cases: 10 µM unless noted
# [1] = tested on: SR leukemia
# [2] = tested on: RPMI-8226 leukemia
# [3] = tested on: OVCAR-8 ovarian
# [4] = tested on: OVCAR-5 ovarian
# [5] = tested on: OVCAR-4 ovarian
# [6] = tested on: SK-OV-3 ovarian
# [7] = tested on: IGROV1 ovarian
# [8] = tested on: OVCAR-3 ovarian
# [9] = tested on: HS 578T breast
# [10] = tested on: NCI/ADR-RES ovarian
# [11] = tested on: BT-549 breast
# [12] = tested on: MDA-MB-435 melanoma
# [13] = tested on: SW-620 colon
# [14] = tested on: MCF7 breast
# [15] = tested on: HCT-116 colon
# [16] = tested on: HCC-2998 colon
# [17] = tested on: T-47D breast
# [18] = tested on: KM12 colon
Compound,growth [1],growth [2],growth [3],growth [4],growth [5],growth [6],growth [7],growth [8],growth [9],growth [10],growth [11],growth [12],growth [13],growth [14],growth [15],growth [16],growth [17],growth [18]
Fc1ccc([I+]c2ccc(F)cc2)cc1,38.6% (inactive),41.7% (inactive),46.1% (inactive),92.9% (inactive),52.1% (inactive),68.4% (inactive),62.4% (inactive),64.9% (inactive),86.2% (inactive),98.8% (inactive),67% (inactive),75% (inactive),55.9% (inactive),48.2% (inactive),32.9% (inactive),71.7% (inactive),–,–
CC(=O)OC(C)C(=O)NCC(C)O (centres undefined),88% (inactive),–,102% (inactive),104% (inactive),100% (inactive),95.3% (inactive),114% (inactive),107% (inactive),–,106% (inactive),111% (inactive),111% (inactive),94.3% (inactive),96.9% (inactive),95.2% (inactive),99.4% (inactive),96.3% (inactive),102% (inactive)
NC(Cc1c[nH]c2ccccc12)C(=O)O (centres undefined),53.3% (inactive) and 105% (inactive),86.6% (inactive) and 103% (inactive),58.3% (inactive) and 93.5% (inactive),91.7% (inactive) and 103% (inactive),108% (inactive) and 102% (inactive),106% (inactive) and 105% (inactive),105% (inactive) and 120% (inactive),120% (inactive) and 107% (inactive),115% (inactive) and 95.3% (inactive),105% (inactive) and 111% (inactive),113% (inactive) and 102% (inactive),98.9% (inactive) and 105% (inactive),111% (inactive) and 95.9% (inactive),105% (inactive) and 98.5% (inactive),91.4% (inactive) and 86.7% (inactive),103% (inactive) and 101% (inactive),110% (inactive),108% (inactive) and 109% (inactive)
COc1ccc(N/C=C/C2=[N+](C)c3ccccc3C2(C)C)c(OC)c1,101% (inactive),81.6% (inactive),93.6% (inactive),106% (inactive),91.7% (inactive),90.7% (inactive),106% (inactive),93.6% (inactive),99.9% (inactive),92.8% (inactive),89.3% (inactive),95% (inactive),92.7% (inactive),87.7% (inactive),88.8% (inactive),98.4% (inactive),89.5% (inactive),–
O=c1n(CC2CO2)c(=O)n(CC2CO2)c(=O)n1CC1CO1 (centres undefined),–,84.6% (inactive),64.4% (inactive),108% (inactive),100% (inactive),68.6% (inactive),52.3% (inactive),79.2% (inactive),104% (inactive),72.2% (inactive),77.1% (inactive),82.9% (inactive),75.5% (inactive),42.5% (inactive),73.9% (inactive),94.8% (inactive),53.5% (inactive),–
Cc1ccc(=O)[nH]n1,98.9% (inactive) and 93% (inactive),108% (inactive),100% (inactive) and 102% (inactive),115% (inactive) and 98.4% (inactive),112% (inactive) and 122% (inactive),111% (inactive) and 112% (inactive),106% (inactive),106% (inactive) and 107% (inactive),–,103% (inactive),112% (inactive) and 113% (inactive),113% (inactive),102% (inactive) and 103% (inactive),101% (inactive) and 96.2% (inactive),107% (inactive),98.2% (inactive) and 107% (inactive),109% (inactive) and 95.4% (inactive),–
Nc1nc(N)c2[nH]cnc2n1,93% (inactive),64.3% (inactive),70.4% (inactive),90.3% (inactive),88.5% (inactive),–,–,97.8% (inactive),–,87.3% (inactive),96.8% (inactive),84.5% (inactive),85.9% (inactive),54.2% (inactive),90.5% (inactive),86% (inactive),59.1% (inactive),107% (inactive)
CC1CCC2(OC1)OC1CC3C4CC=C5CC(O)CCC5(C)C4CCC3(C)C1C2C (centres undefined),29.7% (inactive),71.4% (inactive),102% (inactive),114% (inactive),95.7% (inactive),114% (inactive),67.5% (inactive),105% (inactive),–,114% (inactive),130% (inactive),116% (inactive),106% (inactive),105% (inactive),92.2% (inactive),112% (inactive),106% (inactive),–
CC[C@H](CC[C@@H](C)[C@H]1CC[C@H]2[C@@H]3CC=C4C[C@@H](O)CC[C@]4(C)[C@H]3CC[C@]12C)C(C)C,109% (inactive) and 101% (inactive),114% (inactive),98.9% (inactive) and 105% (inactive),45.2% (inactive) and 103% (inactive),97.6% (inactive) and 114% (inactive),94.8% (inactive) and 104% (inactive),111% (inactive),112% (inactive) and 108% (inactive),96.5% (inactive) and 103% (inactive),-46.1% (active) and 101% (inactive),100% (inactive),97.4% (inactive) and 99.4% (inactive),110% (inactive) and 104% (inactive),107% (inactive) and 89.8% (inactive),94.6% (inactive) and 105% (inactive),108% (inactive),97.2% (inactive) and 105% (inactive),–
Nc1ncnc2c1ncn2C1OC(COP(=O)(O)O)C(O)C1O (centres undefined),111% (inactive),106% (inactive),111% (inactive),108% (inactive),126% (inactive),114% (inactive),–,124% (inactive),–,109% (inactive),113% (inactive),–,–,101% (inactive),108% (inactive),104% (inactive),123% (inactive),–
CCCCCCCCCCCCCCCc1ccc(N)c(OC2OC(CO)C(O)C(O)C2O)c1 (centres undefined),40.2% (inactive),28.7% (inactive),87.1% (inactive),65.8% (inactive),85.2% (inactive),149% (inactive),–,93.6% (inactive),–,73% (inactive),54.8% (inactive),99.6% (inactive),98.2% (inactive),93.7% (inactive),87.7% (inactive),9.53% (active),104% (inactive),–
O=C(/C=C/c1ccccc1)c1ccccc1,–,32% (inactive),103% (inactive),98.4% (inactive),95.3% (inactive),91.7% (inactive),84.7% (inactive),98.7% (inactive),98.4% (inactive),118% (inactive),126% (inactive),76.6% (inactive),86.6% (inactive),-2.52% (active),6.71% (active),120% (inactive),64.6% (inactive),–
NN1CCOC(c2ccccc2)C1 (centres undefined),29.8% (inactive),97.8% (inactive),103% (inactive),97.1% (inactive),119% (inactive),106% (inactive),122% (inactive),106% (inactive),99.5% (inactive),105% (inactive),102% (inactive),106% (inactive),98% (inactive),91.8% (inactive),91.2% (inactive),107% (inactive),109% (inactive),–
CC1(C)COC(=S)N1,93.8% (inactive),–,103% (inactive),93.4% (inactive),102% (inactive),109% (inactive),95.8% (inactive),110% (inactive),–,106% (inactive),102% (inactive),101% (inactive),109% (inactive),105% (inactive),105% (inactive),106% (inactive),99.9% (inactive),–
CC(C)NCC(O)c1ccc(O)c(O)c1 (centres undefined),–,96.6% (inactive) and 99.6% (inactive),94.8% (inactive) and 131% (inactive) and 91.7% (inactive),89.2% (inactive) and 92.6% (inactive) and 86.9% (inactive),107% (inactive) and 110% (inactive) and 97.1% (inactive),95.5% (inactive) and 94.9% (inactive) and 102% (inactive),96.4% (inactive) and 101% (inactive),113% (inactive) and 102% (inactive) and 108% (inactive),112% (inactive) and 96.6% (inactive) and 109% (inactive),96.3% (inactive) and 102% (inactive) and 93.8% (inactive),84.7% (inactive) and 79.9% (inactive) and 84% (inactive),104% (inactive) and 105% (inactive) and 101% (inactive),104% (inactive) and 107% (inactive) and 93% (inactive),100% (inactive) and 85.1% (inactive) and 109% (inactive),100% (inactive) and 93.3% (inactive) and 71.7% (inactive),105% (inactive) and 117% (inactive) and 108% (inactive),98% (inactive) and 90.5% (inactive) and 102% (inactive),–
